This is a sample that favours compounds with a hit; in the whole collection about 3% have one here.
IkB sig inh: inhibitors of IkB signaling in ABC-DLBCL cells; ABC-DLBCL IkBa-CBG/CBR dual luciferase ratio, 4 h; response scale: scaled: untreated 0%, proteasome inhibitor 100%; Potency, µM (highest dose often 57.1 µM), for the others: at the highest dose IkBa stabilization activation; 110,000 tested, 0.04% active; AID 445; active = well fitted curve in the direction sought with a large enough effect in the signal ratio, not every such curve was filed as active; inconclusive = small, poorly fitted or top-dose-only effect, or a change in a side signal; the % refers to the signal ratio;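 also: the direction sought is a rising ratio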
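Luminescence ratio of IκBα-fused green versus native red beetle luciferase in OCI-Ly3 cells, 4 h post-doxycycline with compound; red signal alone, scaled from basal (0%) to zero light (-100%), flagged nonspecific or cytotoxic effects.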
Imprint erasure: genomic imprint erasure induction; Potency, µM (top dose mostly 60.7 µM), for inactives: top-dose activity change, positive = activation, usual class: activators; mouse ES Peg3-LacZ reporter, beta-gal luminescence, 40 h; AID 1948; 110,000 tested, 0.02% active
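Readout: BetaGlo luminescence (5 min, room temp) for LacZ from the normally silent maternal Peg3 allele in female Peg3LacZ-Neo ES cells. Cells 300/well, 40 h, 37C, 5% CO2. Data normalized per plate to negative controls.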
p53ts 32C tox: p53ts cell cytotoxicity, permissive temperature | H1299-p53A138V at 32C, ATP luminescence viability, 24 h | 130,000 tested, 0.93% active | Potency, µM (series often up to 46.1 µM), for inactives: at the top dose activity change, negative = cytotoxicity, usual class: cytotoxic | AID 924;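 also: 0% = DMSO and -100% = full killing by reference compound; nearly all actives have a fitted effect of over 55% in size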
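Cells: H1299 p53ts (A138V), 600/well, pre-incubated 16–30 h at 37C. Cpd up to 46 uM, 24 h, 32C. Readout: ATPlite luminescence, 20 min RT. Normalization: DMSO vs tamoxifen 100 uM. AC50 by Hill equation.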
CRE Fsk mod: alters forskolin-stimulated CRE reporter signaling in CHO cells; Potency, µM (titrated, usually from 38.2 µM), inactives show at the top dose activity change, negative = inhibition, most hits filed as activators; 71,000 tested, 2.5% active; CHO CRE-bla reporter (cAMP response element driving beta-lactamase), forskolin EC10, beta-lactamase ratio; active = well fitted activation curve with a large enough effect in the signal ratio, with a control signal flat, not every such curve was filed as active; inconclusive = small, poorly fitted or top-dose-only effect, or effect the other way, or a change in a side signal; the % refers to the signal ratio; also: % of control where 0% means no effect
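Modulation of forskolin signalling: compounds in titration series added with EC10 NKH 477 to CHO cells carrying a CRE-driven beta-lactamase reporter, 3 h, 37C. CCF4 FRET ratio (460/530 nm, ex 405 nm) gives %activity and AC50.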
p53ts 39C kill: cytotoxicity in p53ts cells at nonpermissive temperature; AID 902; 130,000 tested, 1.5% active; Potency, µM (titrated, usually from 46.1 µM), without a hit: at the top dose activity change, negative = cell killing, hits mostly cytotoxic; H1299-p53A138V viability at 39C, ATP luminescence, 24 h; also: % is scaled to controls: 0 for no effect and ±100 for the full control effect; nearly all actives have a fitted effect of over 55% in size
An asterisk follows results filed as active; ? = inconclusive; . = no result given; [ ] = another dose, or the depositor's remark. Unless noted, calls follow the shape of the dose curve; as a rule, active = well fitted curve in the direction sought with a large enough effect; inconclusive = small, poorly fitted or top-dose-only effect, or another doubt; inactive = no such curve, though single readings can be large; an effect the other way counts as inactive or inconclusive. Potency is read from the fitted curve at half-maximal effect.

SMILES	IkB sig inh	Imprint erasure	p53ts 32C tox	CRE Fsk mod	p53ts 39C kill
O=C(N1CCN(c2ccccn2)CC1)N1c2ccccc2Sc2ccccc21	-2%	-23%	-9%	10µM*	25%
CCOC(=O)c1ccc(NC(=O)CC2C(=O)N(c3cccc(OC)c3)C(=O)N2Cc2cccnc2)cc1 (centres undefined)	?	5%[10.9 µM]	-2%	.	1%
Oc1c(C(Nc2ccccn2)c2ccccc2F)ccc2cccnc12 (centres undefined)	42%	-13%[10.9 µM]	4%	.	10µM*
COc1ccccc1NC(=O)CN1CCN(CC(=O)Nc2ccc3c(c2)OCCO3)CC1	?	-7%	9%	-13%	25µM*
Cc1ccc(NC(=O)C2CCN(c3nnc(C)c4c(C)n(-c5ccccc5)nc34)CC2)cc1Cl	?	2%[10.9 µM]	10%	.	31%
CCc1cc(=O)[nH]c(SCc2nc(-c3ccccc3)no2)n1	1%	-8%[10.9 µM]	-8%	.	-12%
Cc1c(Cl)cccc1-c1ccc(/C=C(\C#N)c2nc3ccccc3[nH]2)o1	19%	-12%[10.9 µM]	?	.	13µM*
CCCCN1C(=O)C(O)(CC(=O)c2ccc(C(C)(C)C)cc2)c2ccccc21 (centres undefined)	?	-12%[10.9 µM]	?	.	13µM*
CCN(CC)c1ccc(-n2cc3c(=O)n(C)c(=O)n(C)c3c2)cc1	0%	-16%	7%	10µM*	4%
CCOc1ccc(OCc2cccc(C(=O)N3CCCC3)c2)cc1	9%	-26%	?	6%	?
COc1ccccc1Nc1nc(N)nc(CSc2nccc(C)n2)n1	-2%	-2%	5%	?	-6%
C=C(C)Cn1c(SCC(=O)c2ccccc2)nc2sc3c(c2c1=O)CCCC3	2%	-18%[10.9 µM]	?	.	0%
CCNc1ncc2nc(-c3cn(C)c4ccccc34)c(=O)n(Cc3cccs3)c2n1	0%[11.4 µM]	-9%	-11%	?	-11%
O=C(Nc1ccc(CN2CCOCC2)cc1)c1cc2ccccc2o1	?	-3%	10µM*	2%	10µM*
Cc1ccc(/C=C/c2nc3ccccc3[nH]2)cc1	?	-91%[10.9 µM]	0.5µM*	.	0.5µM*
CCOC(=O)c1ccccc1Nc1cc(C)nc2nc(C)nn12	-3%	-20%	2%	13µM*	-1%
Cc1ccc(-c2nc3n(n2)Cc2ccccc2-3)cc1	.	.	8.9µM*	.	6.3µM*
COc1ccc(-c2nc3cnc(N(C)C)nc3n(C)c2=O)cc1	-3%[11.4 µM]	7%	?	2µM*	?
O=C(CSc1nc2ccccc2s1)N1CCN(C(=O)c2ccco2)CC1	1%	-20%	1%	-8%	15%
COc1cc(/C=C/C(=O)N2CCC=CC2=O)cc(OC)c1OC	.	-35%	3.2µM*	.	?
CCCCC#Cc1nc(NC)c2ncn([C@@H]3O[C@@H](CO)[C@H](O)[C@H]3O)c2n1	1%	-1%	8%	20µM*	-16%
O=C(O)[C@H](C1NCCS1)N1C(=O)c2ccccc2C1=O (some centres undefined)	.	-3%[10.9 µM]	.	.	.
Cc1cnc(NC(=O)COc2ccccc2Cl)s1	0%	-83%	4µM*	-15%	5µM*
Cc1ccc(Cl)cc1-n1ncc2c(N3CCCCCC3)ncnc21	?	-15%[10.9 µM]	-10%	.	?
COc1ccc(-c2nc3ccccc3n2Cc2ccc(Cl)cc2)cc1	?	?	-7%	.	38%
SMILES	IkB sig inh	Imprint erasure	p53ts 32C tox	CRE Fsk mod	p53ts 39C kill
Cc1ccc(-n2nnc(-c3nsc(NC(=O)c4ccccc4C)n3)c2C)cc1Cl	-1%	-4%[10.9 µM]	-1%	.	-16%
C#CCn1c(/C=C/c2ccc(Cl)cc2)nc2ccccc21	?	-26%[10.9 µM]	4µM*	.	3.2µM*
COc1cc(-c2cc(C(=O)N3CCN(c4ccccn4)CC3)c3ccccc3n2)cc(OC)c1OC	?	-11%	14%	24%	-9%
CC(C)CNC(=O)CSc1nc(-c2cccs2)cc(C(F)(F)F)n1	.	.	2%	.	-21%
CCOC(=O)c1[nH]c(C)c(C(=O)Nc2cc(OC)ccc2OC)c1C	1%	-25%	21%	10µM*	-10%
CCOc1ccccc1NC(=O)Cn1c(=O)nc(-c2ccccc2F)c2cc(Cl)ccc21	?	7%[10.9 µM]	7%	.	-2%
COc1ccc(-c2noc(CCC(=O)N(C)c3cc(Cl)ccc3OC)n2)cc1	?	12%[10.9 µM]	12%	.	-19%
Cc1nc2cnc(N3CCN(C)CC3)nc2n(Cc2cccs2)c1=O	1%[11.4 µM]	.	5%	?	5%
CCOc1ccc(C(=O)Nc2nnn(CC)n2)cc1	-2%	-80%	10µM*	6%	13µM*
COc1ccc(N2CCN(c3oc(/C=C/c4ccccc4OC)nc3C#N)CC2)cc1	-3%	-12%[10.9 µM]	2%	.	-6%
CCOC(=O)c1c(NC(=O)Cc2cccs2)sc2c1CCCC2	2%	0%	8%	?	-12%
CCN1CCN(c2cc(C)c3cc(NC(=O)/C=C/c4ccc(C)cc4)ccc3n2)CC1	?	-6%[10.9 µM]	?	.	3.2µM*
COc1ccccc1C(=O)Nc1ccc2c(c1)OCCO2	7%	.	16µM*	-3%	16µM*
Cc1cccc(-c2noc(-c3ccccc3OCC(=O)Nc3ccccc3[N+](=O)[O-])n2)c1	?	10%[10.9 µM]	2%	.	2%
Cc1ccc(C(=O)Nc2ccc3c(c2)OCO3)cc1S(=O)(=O)N1CCCC1	8%	-23%	-14%	?	-16%
COc1ccccc1-c1cc(C2CC2)nc(N)c1C#N	-1%	-8%	-4%	10µM*	0%
COc1ccccc1C(=O)Nc1ccccn1	12%	-79%	10µM*	13%	10µM*
CC1CCN(c2oc(-c3cccc4ccccc34)nc2C#N)CC1	1%	0%	-6%	10µM*	-4%
O=C(Cn1c(=O)n(-c2ccccc2)c(=O)c2c3c(sc21)CCCC3)Nc1ccccc1	5%	6%[10.9 µM]	?	.	13µM*
Cc1cccc(CSc2cn(CC(=O)N3CCCCC3)c3ccccc23)c1	?	-20%[10.9 µM]	-11%	.	-20%
N=c1c(C(=O)NCc2ccco2)cc2c(=O)n3ccccc3nc2n1Cc1ccccc1	7%	-7%	-11%	10µM*	-15%
Cn1c2ccc(F)cc2c2ncn(CCN3CCOCC3)c(=O)c21	-2%	-3%	2%	10µM*	-4%
CCOc1cc(CNCCSc2nnnn2-c2ccccc2)ccc1OC	0%	-18%[10.9 µM]	?	.	-3%
CCN(CC)CCCNC(=O)c1nn(-c2ccc(OC)cc2)c(=O)c2c1c1ccccc1n2C	0%	3%[10.9 µM]	1%	.	11%

Screening data: PubChem, National Center for Advancing Translational Sciences (NCATS)
